Substitutions are numbered along the chain they refer to. Numbers in names are those of the source.

Test [1] addresses NR5A2 wild type;histone octamer (Homo sapiens;, UniProt O00482;C0HKE1;Q6ZWY9;P84244;P62806 1-541;2-130;2-126;2-136;2-103, |). Put plainly: SeEN-seq (EMSA of nucleosome library followed by sequencing); 0.8 uM human NR5A2; 20 mM Tris-HCl pH 7.5, 120 mM NaCl, 1 mM MgCl2, 10 uM ZnCl2, 1 mM DTT, 100 ug/ml BSA, room temperature, 30 min; 0.1 uM nucleosome library; high values mean tight binding. (In general: A gel shift assay detects complexes by their altered migration in electrophoresis.)

The target in test [2] is mouse Nr5a2 wild type;histone octamer (Mus musculus;, UniProt P45448;C0HKE1;Q6ZWY9;P84244;P62806 1-560;2-130;2-126;2-136;2-103, |). Nature of the test: SeEN-seq (EMSA of nucleosome library followed by sequencing); 1.2 uM mouse Nr5a2; 20 mM Tris-HCl pH 7.5, 120 mM NaCl, 1 mM MgCl2, 10 uM ZnCl2, 1 mM DTT, 100 ug/ml BSA, room temperature, 30 min; 0.1 uM nucleosome library; high values mean tight binding.

B1: 65 (nucleosome)
DNA 1: ATCCTGGAGAATCCCGGTGCCGAGGCCGCTCAATTGGTCGTAGACAGCTCTAGCACCGCTTAAACGCTCAAGGCCACTGTCCCCCGCGTTTTAACCGCCAAGGGGATTACTCCCTAGTCTCCAGGCACGTGTCAGATATATACATCCTGTGAT
DNA 2: ATCACAGGATGTATATATCTGACACGTGCCTGGAGACTAGGGAGTAATCCCCTTGGCGGTTAAAACGCGGGGGACAGTGGCCTTGAGCGTTTAAGCGGTGCTAGAGCTGTCTACGACCAATTGAGCGGCCTCGGCACCGGGATTCTCCAGGAT
modifications: reconstituted with mouse histones H2A, H2B, H3.3 and H4
As for B1, the binding signal in test [1] was 0.891 log2 enrichment (bound/unbound, relative to Widom 601); in test [2], 1.14 log2 enrichment (bound/unbound, relative to Widom 601).

B2: 71 (nucleosome)
DNA 1: B1 DNA 1 with T68A, A70G, A71T, G72A, G73C, C74T, C77A, T78G, T80C, C82A
DNA 2: B1 DNA 2 with G72T, A74G, A76C, G77T, G80A, C81G, C82T, T83A, T84C, A86T
modifications: reconstituted with mouse histones H2A, H2B, H3.3 and H4
B2: the binding signal in test [1] is 1.13 log2 enrichment (bound/unbound, relative to Widom 601); in test [2], 1.45 log2 enrichment (bound/unbound, relative to Widom 601).

B3: 68 (nucleosome)
DNA 1: B1 DNA 1 with T68A, A70G, A71T, G72C, G73A, C74A, C75G, A76G, T78C, G79A
DNA 2: B1 DNA 2 with C75T, A76G, T78C, G79C, G80T, C81T, C82G, T83A, T84C, A86T
modifications: reconstituted with mouse histones H2A, H2B, H3.3 and H4
With B3, the binding signal in test [1] is 0.625 log2 enrichment (bound/unbound, relative to Widom 601); in test [2], 0.543 log2 enrichment (bound/unbound, relative to Widom 601).

B4: 69 (nucleosome)
DNA 1: ATCCTGGAGAATCCCGGTGCCGAGGCCGCTCAATTGGTCGTAGACAGCTCTAGCACCGCTTAAACGCACGTTCAAGGCCACCCCCGCGTTTTAACCGCCAAGGGGATTACTCCCTAGTCTCCAGGCACGTGTCAGATATATACATCCTGTGAT
DNA 2: ATCACAGGATGTATATATCTGACACGTGCCTGGAGACTAGGGAGTAATCCCCTTGGCGGTTAAAACGCGGGGGTGGCCTTGAACGTGCGTTTAAGCGGTGCTAGAGCTGTCTACGACCAATTGAGCGGCCTCGGCACCGGGATTCTCCAGGAT
modifications: reconstituted with mouse histones H2A, H2B, H3.3 and H4
B4: the binding signal was 0.77 log2 enrichment (bound/unbound, relative to Widom 601) in test [1] and 0.872 log2 enrichment (bound/unbound, relative to Widom 601) in test [2].

B5: 70 (nucleosome)
DNA 1: B4 DNA 1 with T72A, C73T, A74C, G76A, C78G, A80C, C81A
DNA 2: B4 DNA 2 with G73T, T74G, G76C, C78T, T80G, G81A, A82T
modifications: reconstituted with mouse histones H2A, H2B, H3.3 and H4
Regarding B5, the binding signal in test [1] was 1.27 log2 enrichment (bound/unbound, relative to Widom 601); in test [2], 1.51 log2 enrichment (bound/unbound, relative to Widom 601).

B6: 73 (nucleosome)
DNA 1: B4 DNA 1 with T72A, A74G, A75C, G76T, G77C, C78A, C79A, A80G, C81G, C84A
DNA 2: B4 DNA 2 with G70T, G73C, T74C, G75T, G76T, C77G, C78A, T79G, T80C, A82T
modifications: reconstituted with mouse histones H2A, H2B, H3.3 and H4
B6: the binding signal in test [1] was 1.28 log2 enrichment (bound/unbound, relative to Widom 601); in test [2], 1.51 log2 enrichment (bound/unbound, relative to Widom 601).

B7: 72 (nucleosome)
DNA 1: B4 DNA 1 with T72A, A74G, A75T, G76C, G77A, C78A, C79G, A80G, C83A
DNA 2: B4 DNA 2 with G71T, T74C, G75C, G76T, C77T, C78G, T79A, T80C, A82T
modifications: reconstituted with mouse histones H2A, H2B, H3.3 and H4
B7: the binding signal is 1 log2 enrichment (bound/unbound, relative to Widom 601) in test [1] and 1.27 log2 enrichment (bound/unbound, relative to Widom 601) in test [2].

B8: 8 (nucleosome)
DNA 1: ATCCTGGAGATCAAGGCCACCGAGGCCGCTCAATTGGTCGTAGACAGCTCTAGCACCGCTTAAACGCACGTACGCGCTGTCCCCCGCGTTTTAACCGCCAAGGGGATTACTCCCTAGTCTCCAGGCACGTGTCAGATATATACATCCTGTGAT
DNA 2: ATCACAGGATGTATATATCTGACACGTGCCTGGAGACTAGGGAGTAATCCCCTTGGCGGTTAAAACGCGGGGGACAGCGCGTACGTGCGTTTAAGCGGTGCTAGAGCTGTCTACGACCAATTGAGCGGCCTCGGTGGCCTTGATCTCCAGGAT
modifications: reconstituted with mouse histones H2A, H2B, H3.3 and H4
With B8, the binding signal in test [1] is 2.08 log2 enrichment (bound/unbound, relative to Widom 601); in test [2] it was 1.69 log2 enrichment (bound/unbound, relative to Widom 601).

B9: 9 (nucleosome)
DNA 1: B8 DNA 1 with T11A, C12T, A13C, G15A, C17G, A19C, C20A
DNA 2: B8 DNA 2 with G134T, T135G, G137C, C139T, T141G, G142A, A143T
modifications: reconstituted with mouse histones H2A, H2B, H3.3 and H4
Take B9: the binding signal is 3.63 log2 enrichment (bound/unbound, relative to Widom 601) in test [1] and 3.37 log2 enrichment (bound/unbound, relative to Widom 601) in test [2].

B10: 61 (nucleosome)
DNA 1: ATCCTGGAGAATCCCGGTGCCGAGGCCGCTCAATTGGTCGTAGACAGCTCTAGCACCGCTTAATCAAGGCCACGCGCTGTCCCCCGCGTTTTAACCGCCAAGGGGATTACTCCCTAGTCTCCAGGCACGTGTCAGATATATACATCCTGTGAT
DNA 2: ATCACAGGATGTATATATCTGACACGTGCCTGGAGACTAGGGAGTAATCCCCTTGGCGGTTAAAACGCGGGGGACAGCGCGTGGCCTTGATTAAGCGGTGCTAGAGCTGTCTACGACCAATTGAGCGGCCTCGGCACCGGGATTCTCCAGGAT
modifications: reconstituted with mouse histones H2A, H2B, H3.3 and H4
With B10, the binding signal in test [1] was 0.699 log2 enrichment (bound/unbound, relative to Widom 601); in test [2], 0.779 log2 enrichment (bound/unbound, relative to Widom 601).

B11: 62 (nucleosome)
DNA 1: B10 DNA 1 with T64A, C65T, A66C, G68A, C70G, A72C, C73A
DNA 2: B10 DNA 2 with G81T, T82G, G84C, C86T, T88G, G89A, A90T
modifications: reconstituted with mouse histones H2A, H2B, H3.3 and H4
Take B11: the binding signal in test [1] is 1.24 log2 enrichment (bound/unbound, relative to Widom 601); in test [2], 1.27 log2 enrichment (bound/unbound, relative to Widom 601).

B12: 67 (nucleosome)
DNA 1: B1 DNA 1 with T68A, A70T, A71C, G72A, G73A, C74G, C75G, A76C, T78A
DNA 2: B1 DNA 2 with A76T, T78G, G79C, G80C, C81T, C82T, T83G, T84A, A86T
modifications: reconstituted with mouse histones H2A, H2B, H3.3 and H4
With B12, the binding signal in test [1] was 0.806 log2 enrichment (bound/unbound, relative to Widom 601); in test [2] it was 0.96 log2 enrichment (bound/unbound, relative to Widom 601).

B13: 64 (nucleosome)
DNA 1: B1 DNA 1 with C67T, T68C, C69A, A71G, G73C, C75A, A76G
DNA 2: B1 DNA 2 with T78C, G79T, C81G, T83C, G85T, A86G, G87A
modifications: reconstituted with mouse histones H2A, H2B, H3.3 and H4
As to B13, the binding signal in test [1] is 0.83 log2 enrichment (bound/unbound, relative to Widom 601); in test [2] it was 0.992 log2 enrichment (bound/unbound, relative to Widom 601).

B14: 63 (nucleosome)
DNA 1: B4 DNA 1 with G66T, C69A, T71G, T72C, A75C, G77C, C78T, C79G, A80T
DNA 2: B10 DNA 2 with C80T, T82G, G83C, G84C, C85T, C86T, T87G, T88A, A90T
modifications: reconstituted with mouse histones H2A, H2B, H3.3 and H4
Turning to B14, the binding signal was 1.09 log2 enrichment (bound/unbound, relative to Widom 601) in test [1] and 1.1 log2 enrichment (bound/unbound, relative to Widom 601) in test [2].

B15: 66 (nucleosome)
DNA 1: B1 DNA 1 with T68A, C69T, A70C, G72A, C74G, A76C, C77A
DNA 2: B1 DNA 2 with G77T, T78G, G80C, C82T, T84G, G85A, A86T
modifications: reconstituted with mouse histones H2A, H2B, H3.3 and H4
On to B15, for which the binding signal was 1.05 log2 enrichment (bound/unbound, relative to Widom 601) in test [1] and 1.15 log2 enrichment (bound/unbound, relative to Widom 601) in test [2].

For the origin of these results see paper PMC11102866, “Nucleosome-bound NR5A2 structure reveals pioneer factor mechanism by DNA minor groove anchor competition”.
